In PubChem BioAssay AID2060323 (National Center for Advancing Translational Sciences (NCATS), 2025):
Inconclusive results are not listed. Where a call stands in place of a potency, no number is given. Calls of active or inactive are those of the source. Calls come from the whole dose curve; as a rule, active = well fitted activation curve with a large enough effect; inconclusive = small, poorly fitted or top-dose-only effect; inactive = no such curve, though single readings can be large or run the other way.

The compounds below were run against Cellular tumor antigen p53 (Homo sapiens) (UniProt P04637) (assay: Confirmatory qHTS for small molecule compounds that upregulate eGFP-tagged delta133p53alpha (in C-terminal) cells.). Conditions: delta133p53alpha-eGFP (C-terminal) reporter cells, GFP fluorescence upregulation; series mostly up to 57.5 µM.
Chain of Cellular tumor antigen p53 (Homo sapiens) (P04637 whole entry, looked up): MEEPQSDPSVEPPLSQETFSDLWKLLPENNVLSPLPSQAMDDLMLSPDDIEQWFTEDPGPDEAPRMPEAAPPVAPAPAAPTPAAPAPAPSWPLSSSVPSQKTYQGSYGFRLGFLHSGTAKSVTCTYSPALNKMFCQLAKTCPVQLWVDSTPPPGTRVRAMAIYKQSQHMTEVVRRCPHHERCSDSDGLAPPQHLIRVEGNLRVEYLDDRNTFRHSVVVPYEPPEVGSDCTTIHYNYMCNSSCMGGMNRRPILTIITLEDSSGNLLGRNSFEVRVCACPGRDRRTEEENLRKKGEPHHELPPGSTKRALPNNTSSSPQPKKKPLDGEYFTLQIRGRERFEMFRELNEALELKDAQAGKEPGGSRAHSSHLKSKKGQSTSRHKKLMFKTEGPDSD
Source text: Assay Development and Screening Technology
National Center for Advancing Translational Sciences (NCATS),
National Institute of Health (NIH), Rockville, Maryland
Cellular senescence (CS) is one of the hallmarks of aging and age-related diseases. Senescent cells are characterized by an irreversible growth arrest, an increase in senescence-associated beta-galactosidase (SA-beta-gal) activity and p16INK4a expression, an activation of the DNA damage response pathways, and the emergence of a senescence-associated secretory phenotype (SASP).
Delta133p53alpha, a human/primate-specific p53 protein isoform, delays or inhibits the induction of CS and SASP in various types of human cells, including progeria-derived fibroblasts, primary normal astrocytes, and CD8+ T lymphocytes. Induction of delta133p53alpha with small molecule compounds may provide therapeutic opportunities for inhibition of senescence/SASP-associated pathologies in progeria syndromes, astrocyte-mediated neuroprotection in neurodegenerative diseases, and possibly prevention and treatment of a wider range of senescence- and aging-associated diseases.
Here we report the development and validation of a cell-based quantitative high throughput screening (qHTS) assay in 1,536-well format. This qHTS assay uses the NCI-H358 cell line with doxycycline-inducible expression of enhanced green fluorescent protein (eGFP)-tagged delta133p53alpha, which allows efficient and highly quantitative measurement of the protein levels.
PROTOCOL TABLE (as described by Inglese J, Shamu CE and Guy RK. 2007)
SEQUENCE No. (e.g., 1, 2, 3, etc.); […] (e.g., Cells, Incubation, Reagent, etc.); VALUE; DESCRIPTION.
1; Cells; 4uL; 800 doxycycline treated cells / well in doxycycline-free media, 1536-well black, clear-bottom low base Aurora microplates.
2; Compounds; 23 nL; Kalypsis pin tool (Wako) equipped with 1536-well pin heads, 5-azacytidine positive control.
3; Incubation; 24 hr; 37C, 5% CO2; 95% relative humidity.
4; Aspiration; 1x; BioTek EL406 washer dispenser (Agilent).
5; Fixing; 3.5% paraformaldehyde, BioTek EL406 washer dispenser (Agilent).
6; Washing; 1x PBS; BioTek EL406 washer dispenser (Agilent).
7; Nuclei staining; 1:1000 dilution of Hoechst 33342 (Thermofisher), BioTek EL406 washer dispenser (Agilent).
8; Incubation; 20 min; in the dark at room temperature.
9; Washing; 2x, 1x PBS (ThermoFisher), BioTek EL406 washer dispenser (Agilent).
10; Reagent; 10 uL; 1x PBS per well, sealed with clear adhesive tape.
11; Detection; Fluorescence, Acumen eX3 laser scanning cytometer (STP Labtech), GFP filters […].
NOTES (numbers refer to sequence numbers above).
1. NCI-H358 cells expressing eGFP-tagged delta133p53alpha were grown in T75 culture flasks and treated with doxycycline for 24h, at 10 ng/ml for eGFP-D133p53a cells (N-terminal cell) and 100 ng/ml for D133p53a-eGFP cells (C-terminal cells). Cells were trypsinized, counted using a Counted 3 Automated Cell Counter (Thermo Fisher), and diluted to a concentration of 200,000 cells/ml. A Multidrop Combi Reagent Dispenser (ThermoFisher) was used to dispense 800 cells/well in […] of doxycycline-free media, into 1536-well black/clear bottom low base plates (AuroraMicroplates).
2. After plating cells, 23 nl of compound library, DMSO vehicle control or positive control (5-azacytidine) were transferred by Pin Tool (Wako). The plate map layout was the same for each plate: (column 1) non-doxycycline treated cells + DMSO vehicle control; (column 2) doxycycline treated cells + DMSO vehicle control baseline; (column 3) doxycycline treated cells + positive control 57.5 uM final concentration 5-azacytidine; (column 4) doxycycline treated cells + serial dilution of 5-azacytidine, 16-point 1:2 titration spanning 1.8 nM to […] final concentration; (columns 5-48) doxycycline treated cells + titration of library compounds.
3. Cells were incubated at 37 °C, 5 % CO2, 95% RH with breathable metal lid for 24h.
4-10. […]
`O=C1N(c2ccccc2)c2ccccc2C1(Cc1ccncc1)Cc1ccncc1` was tested, and the Potency was “inactive”.
In the case of `CC(C)(CO)Cc1cc(C(C)(C)C)c(O)c(C(C)(C)C)c1`, the Potency was “inactive”.
With `Cc1ccc(S(=O)(=O)/C=C/C#N)cc1` the Potency was 21.7 µM (active).
For `COC(=O)Nc1nc2ccc(C(=O)c3cccs3)cc2[nH]1`, the Potency was “inactive”.
For `NS(=O)(=O)c1ccc(-n2nc(C(F)(F)F)cc2-c2ccc(Cl)cc2)cc1`, the Potency was “inactive”.
For `Brc1c(Br)c(Br)c2[nH]cnc2c1Br`, the Potency was 21.7 µM (active).
In the case of `CN(C)C(=O)C(CCN1CCC(O)(c2ccc(Cl)cc2)CC1)(c1ccccc1)c1ccccc1`, the Potency was “inactive”.
In the case of `CN(C)S(=O)(=O)c1ccc2c(c1)/C(=C/c1cc3c([nH]1)CCCC3)C(=O)N2`, the Potency was 0.769 µM (active).
`CSc1ccccc1N1CCN(CCCCCC(=O)NC2CCCc3ccccc32)CC1` (stereo unspecified) was tested, and the Potency was “inactive”.
In the case of `CN(C)c1nc(N)c(C(=O)N=C(N)N)nc1Cl`, the Potency was “inactive”.
`CC(=O)N[C@@H](CS)C(=O)O` was tested, and the Potency was “inactive”.
For `Cc1cccc(-c2[nH]ncc2-c2ccc3ncccc3n2)n1`, the Potency was “inactive”.
For `Cn1c(=O)c2[nH]c(-c3ccccc3)nc2n(C)c1=O`, the Potency was “inactive”.
In the case of `CC(C)(C)c1ccc(S(=O)(=O)/C=C/C#N)cc1`, the Potency was 13.7 µM (active).
For `CCN1CCCC1CNC(=O)c1cc(S(=O)(=O)CC)c(N)cc1OC` (stereo unspecified), the Potency was “inactive”.
In the case of `C[n+]1cc2c3c(ccc2c2ccc4cc5c(cc4c21)OCO5)OCO3`, the Potency was 0.968 µM (active).
For `CCN1CCCC1CNC(=O)c1cc(S(N)(=O)=O)ccc1OC` (stereo unspecified), the Potency was “inactive”.
`O=C(O)c1cc2cc(F)ccc2[nH]1` was tested, and the Potency was “inactive”.
For `CCN(CC)CCCC(C)Nc1c2ccc(Cl)cc2nc2ccc(OC)cc12` (stereo unspecified), the Potency was 8.63 µM (active).
In the case of `CC(=O)SC1CC2=CC(=O)CC[C@]2(C)C2CC[C@@]3(C)C(CC[C@@]34CCC(=O)O4)C12` (stereo partly specified), the Potency was “inactive”.
`COc1cc(/C=C(\C#N)C(=O)c2ccc(O)c(O)c2)cc(I)c1O` was tested, and the Potency was 12.2 µM (active).
